Gal4-VP16 FLuc: inhibits Gal4-VP16 luciferase reporter, ROR gamma counter-screen; Drosophila S2 Gal4-VP16 UAS-luciferase, luminescence, 20 h; Potency, µM (doses to about 53.6 µM), without a hit: at the highest dose activity, negative = inhibition, usual class: inhibitors; 310,000 compounds, 3.5% hits;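 further: Gal4-VP16 expression switched on by copper sulfate through the metallothionein promoter; on the % scale 0 is the no-effect control and ±100 the full control effect; nearly all actives have a fitted effect of over 50% in size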
TGFb SMAD3 inh: blocks TGF-b signaling; HepG2 CAGA-GFP TGF-b/SMAD3 reporter, GFP fluorescence, 18 h; TGF-beta stimulated, 500 pg/mL final; Potency, µM (top dose mostly 46.1 µM), for inactives: top-dose activity, negative = inhibition, most hits filed as inhibitors; 410,000 compounds, 1.2% hits; AID 588855; further: on the % scale 0 is the no-effect control and ±100 the full control effect; nearly all actives have a fitted effect of over 65% in size
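Read-out: total well GFP (ex488/em500-530) summed from mean per-cell fluorescence. Cells: HEPG2 CAGA-GFP, 1% FBS DMEM, 18 h at 37 degrees C with 500 pg/mL final TGF-beta. Unstimulated wells served as the full-inhibition control; stimulated DMSO wells = 0%.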
S2 tox: cell viability loss in ATXN counter-screen; S2 cells (HEK-293 line with an ATXN2-luciferase reporter) viability, CellTiter-Fluor protease fluorescence, 24 h; Potency, µM (doses to about 56.7 µM), most hits filed as cytotoxic; 400,000 compounds, 0.49% hits; AID 651635; further: nearly all actives have a fitted effect of over 40% in size
HepG2 tox: HepG2 cytotoxicity, counter-screen for TGF-b inhibitors | HepG2 CAGA-GFP viability, ATP luminescence, 18 h | Potency, µM (series often up to 46.1 µM), for inactives: at the highest dose activity change, negative = cytotoxicity, actives largely listed as cytotoxic | 410,000 compounds, 0.76% hits | AID 588856
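CellTiter-Glo luminescence gave cytotoxicity after 18 hours at 37 degrees C. The cells were HepG2 CAGA-GFP in 1% FBS DMEM, stimulated with 500 pg/mL TGF-beta after compound addition. %Activity was normalised to no-cell wells (complete cell-killing) and DMSO (no toxicity), and curves were fitted and classified.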
ATXN2 expr inh: ATXN2 expression inhibition. HEK-293 ATXN2-luciferase reporter, luminescence, 24 h. 360,000 compounds, 0.72% hits. AID 1745845. Potency, µM (top dose mostly 57 µM), inactives show top-dose activity change, negative = inhibition, actives largely listed as inhibitors; further: on the % scale 0 is the no-effect control and ±100 the full control effect; nearly all actives have a fitted effect of over 55% in size
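ATXN2-luciferase reporter cells (luciferase flanked by upstream and downstream ATXN2 gene portions) were treated 24 h at 37 °C with compounds at up to 57 uM. SteadyGlo luminescence gave expression; GF-AFC fluorescence gave viability.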
RORgamma inh: inhibitors of mouse ROR gamma transcriptional activity | P51450 | AID 2551 | Potency, µM (series often up to 53.6 µM), for the others: at the top dose activity change, negative = inhibition, hits mostly inhibitors | 310,000 compounds, 5.4% hits | Drosophila S2 Gal4-RORgamma UAS-luciferase reporter, 20 h; further: on the % scale 0 is the no-effect control and ±100 the full control effect; nearly all actives have a fitted effect of over 60% in size
Target sequence (P51450 whole entry, looked up, the tested form may be a part): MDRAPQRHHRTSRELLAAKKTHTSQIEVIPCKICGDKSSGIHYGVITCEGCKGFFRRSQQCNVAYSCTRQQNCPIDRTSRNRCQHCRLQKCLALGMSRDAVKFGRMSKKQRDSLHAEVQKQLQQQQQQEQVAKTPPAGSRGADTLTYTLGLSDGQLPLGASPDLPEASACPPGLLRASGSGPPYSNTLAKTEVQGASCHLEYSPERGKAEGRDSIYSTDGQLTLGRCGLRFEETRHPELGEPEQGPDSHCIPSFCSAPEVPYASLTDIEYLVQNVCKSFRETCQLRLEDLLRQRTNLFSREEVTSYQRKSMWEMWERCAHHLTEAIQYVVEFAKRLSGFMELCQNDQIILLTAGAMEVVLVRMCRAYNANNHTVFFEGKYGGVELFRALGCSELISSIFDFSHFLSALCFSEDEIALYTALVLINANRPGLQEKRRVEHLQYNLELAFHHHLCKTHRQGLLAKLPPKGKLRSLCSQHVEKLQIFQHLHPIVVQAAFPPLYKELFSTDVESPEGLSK
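Schneider cells (Drosophila), stable Gal4 DBD–ROR gamma + UAS-luc; 1 hr cmpd preincubation; Cu2+ induction 700 uM final; 20 hr ambient; luminescence.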
* hit, by the source's call; i = inactive; u = inconclusive; x = no result given. This is a sample that favours compounds with a hit; in the whole collection about 6.1% have one here. The call rests on the fitted dose curve; in most records, active means well fitted curve in the direction sought with a large enough effect; inconclusive means small, poorly fitted or top-dose-only effect, or another doubt; inactive means no such curve, though single readings can be large; an effect the other way counts as inactive or inconclusive. Potency means the concentration at half of the fitted maximal effect.

SMILES | Gal4-VP16 FLuc | TGFb SMAD3 inh | S2 tox | HepG2 tox | ATXN2 expr inh | RORgamma inh
COC(=O)C1=CN(Cc2cccs2)C=C(C(=O)OC)C1c1cccc(Cl)c1 | 1.2% | u | u | 10µM* | -17.8% | u
CC(C)Oc1cccc(-c2cc(C(=O)NC(=S)N(C)c3ccccc3C(=O)O)c3ccccc3n2)c1 | u | 0.0% | i | -2.2% | 11.3% | 11.2µM*
COc1ccc(Br)cc1/C=C/C(=O)c1ccc(NC(C)=O)cc1 | 10µM* | u | u | 15.8µM* | 22.4µM* | 5.01µM*
O=c1cnc2cnc(Nc3ccccc3)nc2n1Cc1cccs1 | u | x | x | x | x | -6.8%
Cc1cccc(Nc2c3c(nc4ncnn24)CCC3)c1 | -0.7% | -4.0% | i | -4.6% | x | u
CCNc1nc(CN2CCOCC2)nc2sc3c(c12)CCC3 | -6.7% | u | i | -23.8% | -13.2% | u
CCN1C/C(=C\c2cccc([N+](=O)[O-])c2)C(=O)/C(=C/c2cccc([N+](=O)[O-])c2)C1 | 0.7% | u | 4.47µM* | -50.7% | 3.55µM* | 29.5%
COC(=O)c1sccc1OCc1cccc(OC)c1 | u | 2.6% | i | -5.9% | x | 26.3%
COc1cccc(/C=N/n2c(C)nc3ccccc3c2=O)c1O | 15.8µM* | -18.9% | i | -29.1% | 3.6% | 3.16µM*
CC(C)(C)C(=O)Nc1ccc(-c2nc3ccccc3c(=O)o2)cc1 | u | -11.9% | i | -7.4% | 0.9% | u
COc1cccc(NC(=O)CN2C=NS(=O)(=O)c3ccccc32)c1 | x | -4.2% | i | -7.4% | -1.5% | x
CCc1ccc(Nc2n[n+](-c3ccccc3)c(-c3ccc(N(CC)CC)cc3)s2)cc1 | 12.6µM* | u | u | -62.0% | u | u
CCOc1ccccc1NC(=O)Cc1coc2c(C)c(C)ccc12 | x | -2.1% | i | -2.9% | -12.3% | x
O=C(Nc1ccc(NC(=O)C2CC2)cc1)c1ccco1 | -12.3% | 16.8% | i | -15.2% | 12.9% | -29.9%
C=C1C=C(C(F)F)n2ncc(C(=O)NCc3ccc(F)cc3)c2N1 | x | 1.9% | x | 3.6% | x | x
O=C(NNC1=C(C(=O)C(F)(F)F)CCC1)c1cccc(O)c1 | 3.55µM* | -15.8% | i | -11.9% | -30.0% | 5.01µM*
CC1CCCCN1S(=O)(=O)c1ccc(C(=O)Nc2nnc(C3=COCCO3)o2)cc1 (centres undefined) | 1.26µM* | -4.0% | i | -17.5% | -5.2% | 0.891µM*
CCN(C(=O)CSc1nnc(-c2cc3occc3n2C)n1-c1ccccc1C)c1ccccc1 | x | 9.9% | x | 3.7% | x | x
CC(C)C(=O)Nc1ccc(-c2nc3ccccc3c(=O)o2)cc1 | u | -9.4% | i | 28.8% | -5.1% | 11.2µM*
CC(C)c1ccc(NC(=O)Nc2nc(C(N)C3CCCCC3)cs2)cc1 (centres undefined) | x | 22.4µM* | u | 10µM* | u | x
CCC(C)C(N)C(=O)O (centres undefined) | 3.9% | x | x | x | x | 4.2%
COc1cc(/C=C/c2ccc3cccc(OC)c3n2)c(O)c([N+](=O)[O-])c1 | -3.3% | u | u | -30.3% | -26.9% | -35.2%
O=C(Nc1nc2c(s1)CCCC2)c1cc(-c2ccc3c(c2)OCO3)nc2ccccc12 | u | x | x | x | x | -40.6%
COc1ccc(/C=C2\CCC(C3CCCC3)C2=O)cc1 (centres undefined) | 0.7% | 4.0% | i | 12.1% | 94.5% | 30.0%
O=c1c2ccccc2[nH]c(=S)n1CCC1=CCCCC1 | 1.41µM* | 12.1% | i | 0.6% | 1.0% | 1.58µM*
O=C(O)c1ccc(/C=N/N2CCN(C3c4ccccc4-c4ccccc43)CC2)cc1 | 2.7% | u | i | -5.5% | 6.2% | 16.5%
O=C1C(=O)N(Cc2cccnc2)C(c2ccccn2)/C1=C(/O)c1ccccc1 (centres undefined) | -3.1% | -15.1% | i | 14.9% | -3.8% | 0.447µM*
Cc1cc(Br)c(OCc2ccc(C(=O)N/N=C3\CC4CC=CC34)cc2)c(Br)c1 (centres undefined) | u | 6.6% | i | -24.0% | u | 7.94µM*
Cc1ccc(CSc2sc(C(=O)c3ccccc3)c(N)c2C#N)cc1 | 8.5% | 24.1% | i | 17.5% | 20.4% | 5.6%
CC(C)(C)[C@@H]1CCC(=O)N(CC[C@H](Sc2ccccc2)c2ccccc2)CC1 | 0.9% | u | i | -60.3% | u | 20.6%
